Rows were chosen to be rich in hits. Some 4.6% of all compounds tested hit in one or more screens of this group.
HSF-1 act – HSF-1 activators, primary screen, NIH3T3-HGL cells, MG132 stress, luminescence, single point. activation, % at 9 µM. NIH3T3-HGL HSF-1 luciferase reporter, 8 h; 100% = twice DMSO control signal. 300,000 tested, 1.7% active;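 active means mean replicate activation of at least 50% with a set share of replicates each reaching 50%; inconclusive means only one of those two conditions met; inactive means mean below 50% and too few replicates reaching it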;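 further: 0% = median of the neutral control wells and 100% = twice that signal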
HSF1 inhib – HSF1 inhibitors in luciferase reporter cells, primary screen, cell-based, NIH3T3, luminescence; NIH3T3-HGL HSE-luciferase, MG132-induced, luminescence 8 h; stronger effect = lower value; activity change, negative = inhibition, % at 7.5 µM (by protocol); 300,000 tested, 0.77% active; AID 2098, 2009;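 active means more than half of replicate wells show activity change below -50%, luminescence cut by over half; inconclusive means some wells, but at most half, below -50%; inactive means no replicate well below -50%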;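 further: luciferase reports HSF-1 transcriptional activity via heat shock element; 0% = median of DMSO wells and -100% = zero luminescence signal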
AHR act – AHR activators, primary screen, cell-based, luminescence, luciferase reporter, human; Aryl hydrocarbon receptor (Homo sapiens), P35869; AHR-responsive luciferase reporter cells; activation, % at 5 µM; 320,000 tested, 2.5% active; AID 2796, 2010; in the data active means activation above about 47%;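 further: 0% = vehicle wells and 100% = reference agonist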
Target sequence (P35869 whole entry, looked up): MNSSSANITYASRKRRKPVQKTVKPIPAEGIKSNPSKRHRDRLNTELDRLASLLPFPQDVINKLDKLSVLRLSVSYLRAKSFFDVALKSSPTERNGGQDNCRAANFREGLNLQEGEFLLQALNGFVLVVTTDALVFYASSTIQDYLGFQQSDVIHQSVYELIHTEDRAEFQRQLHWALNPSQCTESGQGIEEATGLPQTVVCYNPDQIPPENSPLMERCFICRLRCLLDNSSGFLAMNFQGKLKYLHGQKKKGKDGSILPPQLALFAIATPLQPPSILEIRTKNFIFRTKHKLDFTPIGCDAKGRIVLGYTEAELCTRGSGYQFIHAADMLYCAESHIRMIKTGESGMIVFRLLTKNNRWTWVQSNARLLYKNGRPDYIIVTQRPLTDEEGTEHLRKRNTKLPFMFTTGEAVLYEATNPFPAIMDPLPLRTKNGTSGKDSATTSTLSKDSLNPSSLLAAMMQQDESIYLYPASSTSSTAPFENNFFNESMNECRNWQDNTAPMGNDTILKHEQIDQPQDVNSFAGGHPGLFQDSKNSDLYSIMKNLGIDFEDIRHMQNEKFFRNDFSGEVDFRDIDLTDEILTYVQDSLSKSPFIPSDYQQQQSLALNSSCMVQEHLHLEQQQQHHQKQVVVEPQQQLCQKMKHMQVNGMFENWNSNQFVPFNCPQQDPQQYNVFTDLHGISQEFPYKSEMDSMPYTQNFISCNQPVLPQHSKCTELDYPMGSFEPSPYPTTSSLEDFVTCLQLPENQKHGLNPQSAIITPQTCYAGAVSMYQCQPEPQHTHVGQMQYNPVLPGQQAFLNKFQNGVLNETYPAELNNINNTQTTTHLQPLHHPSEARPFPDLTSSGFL
FXN GAA850 act – FXN promoter activators, primary screen, cell-based, luciferase luminescence, HEK293 lucGAA850; HEK293 lucGAA850 FXN promoter luciferase reporter, 24 h; percent of 10 µM SAHA response; activation, % at 6 µM; 360,000 tested, 0.56% active; AID 540364, 2011;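 active means activation above the average of all compounds screened plus 3 SD, cutoff fixed separately per campaign, cut at about 7.5% in these data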;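 further: 0% = DMSO wells and 100% = 10 µM SAHA wells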
AHR act confirm – AHR activators, confirmation, cell-based, luminescence, luciferase reporter, human; shares compounds with AHR act; human cells, AHR-responsive luciferase reporter; activation, % at 9 µM; 2,300 tested, 87% active; in the data active means activation above about 49%;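 further: HepG2 hepatoma cells carrying a DRE-driven firefly luciferase reporter; 0% = vehicle wells and 100% = reference agonist wells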
PXR counter – human PXR activators, counter-screen for AHR activator project, cell-based, luciferase luminescence. shares compounds with AHR act. cell-based PXR reporter. activation, % at 11.6 µM. 2,300 tested, 88% active. AID 434939, 2010; in the data active means activation above about 11%;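 further: human hepatoma DPX-2 cells expressing full-length human PXR; 0% = DMSO and 100% = reference agonist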
The depositor's hits bear a star; u = inconclusive; x = no result given.

SMILES | HSF-1 act | HSF1 inhib | AHR act | FXN GAA850 act | AHR act confirm | PXR counter
CC(=O)Nc1ccc(N=NC2C(=O)N(C(N)=S)N=C2C)cc1 (stereo unspecified) | 10 | 6 | 104* | 3 | 112* | 16*
COc1ccc(/C=N/Nc2snc(SC)c2C#N)cc1OC | 42 | 40 | 84* | 5 | 137* | 25*
Clc1ccc(/C(Cc2nc3ccccc3[nH]2)=N\Nc2ccccc2)cc1 | 11 | 8 | 91* | 1 | 40 | 49*
N/C(=N\OC(=O)c1ccc(Cl)c(Cl)c1)c1cccnc1 | 37 | 20 | 80* | 4 | 80* | 14*
CCn1ncc(Br)c1C(=O)Nc1ccccc1C(F)(F)F | 19 | -4 | 88* | 0 | 92* | 23*
O=c1nc2c(-c3ccccc3F)n[nH]n2c2ccccc12 | 0 | -7 | 111* | 6 | 182* | 26*
O=c1c2ccccc2nc2oc3ccccc3n12 | 24 | 17 | 95* | 4 | 93* | 17*
COc1c2occc2c(OC)c2c(=O)cc(C(F)(F)F)oc12 | 17 | -10 | 84* | -1 | 86* | 22*
CCc1ccccc1NC(=O)c1cccc(Oc2ccc([N+](=O)[O-])cc2Cl)c1 | 15 | 14 | 4 | 3 | x | x
C=CCn1c(=O)c(C(=O)NCCc2ccc(Cl)cc2)c(O)c2cc(OC)c(OC)cc21 | 15 | -1 | 3 | 0 | x | x
COc1ccc(Cl)cc1NCCC(O)c1ccc(F)cc1 (stereo unspecified) | 12 | -2 | 89* | 1 | 21 | 40*
O=C(Nc1ccc2c(c1)C(=O)NC2=O)c1ccccc1 | 0 | -1 | 37 | -3 | x | x
CCCNC(=O)c1ccc2c(=O)c(O)c(C)[nH]c2c1 | -12 | -7 | 3 | 2 | x | x
CCOC(=O)c1cccnc1SCC(=O)Nc1ccc(C)cc1 | 10 | 4 | 2 | 1 | x | x
Cc1cccc(Nc2nc3ccccc3s2)c1C | 125* | 58 | 101* | 5 | 50* | 72*
Cc1cc(=O)[nH]c(-c2ccc(C(F)(F)F)cc2)n1 | 9 | 2 | 87* | 1 | 114* | 11*
COc1ccc(-c2ccc3oc(-c4ccsc4)c(-c4ccc(Br)nc4)c3c2)cc1 | x | x | 102* | x | 97* | 26*
CCOC(=O)Nc1ccc2c(C)cc(=O)oc2c1 | 31 | 19 | -6 | 4 | x | x
COc1cc(N=Nc2ccc3ccccc3c2)ccc1O | 55* | 30 | 84* | 7 | 28 | 13*
O=C(CC1C(=O)NCCN1Cc1ccccc1)NC1CCCCCC1 (stereo unspecified) | 21 | 1 | -1 | 4 | x | x
CCOC(=O)C1CCN(C(=O)c2ccc(C)c(S(=O)(=O)N3CCCC3)c2)CC1 | -1 | 2 | -1 | 1 | x | x
c1ccc(Nc2nc(-c3ccccc3)ns2)cc1 | 59* | 23 | 29 | 7 | x | x
COc1ccc2c(c1)O[C@@H](c1cccc(C(F)(F)F)c1)[C@H](O)C2=O | 11 | 2 | 27 | x | x | x
Cn1c(=O)n(C)c2cc(NC(=O)c3ccccc3[N+](=O)[O-])c(Br)cc21 | -8 | -2 | 16 | 2 | x | x
O=C(Nc1ccccc1N1CCCC1)c1ccc([N+](=O)[O-])cc1Cl | 14 | -4 | 91* | 0 | 87* | 212*
SMILES | HSF-1 act | HSF1 inhib | AHR act | FXN GAA850 act | AHR act confirm | PXR counter
CCc1ccc(/C(C)=N/NC(=O)c2c[nH]c3ccccc23)s1 | -3 | 9 | 141* | 2 | 115* | 59*
O=C(Nc1ccccc1)c1cnc2ccccc2n1 | 5 | 8 | 32 | 6 | x | x
COc1ccc2oc(C(=O)OCC(=O)Nc3ccc(NC(C)=O)cc3)c(C)c2c1 | -2 | 1 | 2 | 2 | x | x
CCn1c(C)cc(/C=C2\NC(=O)N(CC(=O)Nc3cccc(C)c3)C2=O)c1C | -3 | 4 | 80* | 1 | 78* | 16*
N/C(=N\OC(=O)c1ccc(Cl)cc1[N+](=O)[O-])c1ccccn1 | -2 | 1 | 146* | 3 | 53* | 13*
COc1ccccc1C(=O)Nc1ccc(N2CCCCC2)cc1 | 50 | 22 | 88* | 3 | 99* | x
CCOCCCNC(=O)c1ccc2c(c1)N(CC)C(=O)c1ccccc1S2=O (stereo unspecified) | -4 | -9 | 9 | 1 | x | x
Oc1ccc2ccc3[nH]cnc3c2c1 | 6 | -7 | 80* | 3 | 37 | 22*
N#CC(C#N)=C1C=CC=CN1/C(=C\c1ccco1)C(=O)c1ccc(Cl)cc1 | x | x | 178* | -9 | 133* | 51*
Cc1nc(C(=O)N2CCCC(Nc3ccc(C)c(C)c3)C2)cs1 (stereo unspecified) | 1 | -5 | x | 2 | x | x
Cc1cccc(NC(=S)N/N=C/c2c[nH]c3ccccc23)c1 | u | 24 | 135* | -2 | 87* | 19*
Cc1nnc(NC(=O)CCS(=O)(=O)c2ccccc2)s1 | -25 | -6 | 16 | -4 | x | x
COc1ccccc1CNn1c(-c2cccc(C)c2)nc2ccccc2c1=O | 10 | 1 | 20 | -1 | x | x
CCc1ccccc1NC1=NCC(=O)N1Cc1ccc2c(c1)OCO2 | -6 | 3 | 33 | -1 | x | x
Cc1ccc(CNC(=O)c2csc3c2CCCCC3)cc1 | -3 | 1 | 5 | 2 | x | x
Cc1cc(=O)[nH]c(S/C=C/c2ccccc2)n1 | 14 | 18 | 118* | 2 | 102* | 26*
Nc1c2nc(-c3ccccc3Cl)[nH]c(=O)c2nc(=O)n1-c1ccccc1 | -9 | 2 | 87* | 6 | 95* | 19*
Fc1cccc(Cl)c1/C=N/Nc1ccccn1 | 36 | 22 | 42 | 6 | x | x
Cc1ccc2c(c1)Oc1ccc([N+](=O)[O-])cc1C(=O)N2 | 14 | -4 | 88* | 3 | 82* | 68*
O=C(Nc1nccs1)c1ccc(-c2ccc(Cl)cc2)o1 | 57* | 25 | 84* | 4 | 37 | 26*
O=C(CSc1ccc2nnc(CCNC(=O)c3ccccc3)n2n1)Nc1ccccc1 | x | x | 0 | 1 | x | x
Cc1cc(C)cc(Nc2nc3c([nH]2)c(=O)n(C)c(=O)n3C)c1 | -7 | -3 | 95* | -1 | 38 | 27*
C=CCNc1cc(C)oc(=O)c1C(=O)CC | 22 | 5 | 1 | 2 | x | x
CC(C)(C)NC(=O)Cn1c(SCC(=O)NCc2cccs2)nc2ccccc21 | 14 | 6 | 1 | -1 | x | x
Cc1ccc(-c2nc3ccccn3c2NCc2ccc3c(c2)OCO3)cc1 | 34 | 16 | 109* | 4 | 79* | 85*
CCCS(=O)(=O)n1nc(-c2ccc(OC)cc2)cc1N | 6 | 4 | 25 | 0 | x | x
O=C(CSc1nc2c(c(=O)n1-c1ccc(Cl)cc1)SCC2)NCC1CCCO1 (stereo unspecified) | -8 | -1 | -8 | 1 | x | x
Cc1csc(NC(=O)c2oc3ccccc3c2C)n1 | -19 | 4 | 83* | 2 | 136* | 27*

Screening results as filed in PubChem BioAssay.
